PubChem BioAssay AID463173 (ICCB-Longwood Screening Facility, Harvard Medical School, 2010)
About 4,300 (8.3%) of roughly 52,000 compounds were called active. Rule as the data show it: active = survival mostly below about 52% (no sharp cut-off); inactive = mostly above about 56%. Only a selection was taken, and actives are over-represented in it overall.

Test system: DeltatarO mutant
Assay: growth inhibition of S. aureus wild type versus tarO mutant, primary screen, teichoic acid synthesis inhibitors, RN4220, OD600 (AID 463173)
Details: OD600, 18 h, active compounds read low, screened at 18.75 µg/mL (by protocol)

SMILES | survival
CCc1ccccc1NC(=O)C1(S(=O)(=O)c2ccc(Cl)cc2)CC1 | 90% (active)
CCN1c2ccccc2-c2nc(SCC(=O)Nc3ccc(C)c(Cl)c3)ncc2S1(=O)=O | 25% (active)
Cc1cc(Br)ccc1NC(=O)CCNS(=O)(=O)c1cccc2nonc12 | 43% (active)
COc1ccc(NC(=O)c2sc3nc4c(cc3c2N)CCCCCC4)cc1 | 127% (inactive)
Cc1ccc(NCc2nnc(SCC(=O)N3CCOCC3)o2)c(C)c1 | 74% (inactive)
CC(C)CC(=O)Nc1nnc(S(=O)(=O)N2CCCCCC2)s1 | 109% (inactive)
O=C(NCCc1ccc(F)cc1)C(=O)NCC(c1ccc2c(c1)OCO2)N1CCOCC1 (stereo not given) | 74% (inactive)
O=C(COc1ccccc1Cl)Nc1nnc(S(=O)(=O)N2CCCC2)s1 | 39% (active)
COc1ccccc1N1CCN(C(=O)CCS(=O)(=O)c2cc(Br)cc3c2N(C(C)=O)CC3)CC1 | 53% (inactive)
O=C(CC1(O)C(=O)N(CCc2ccccc2)c2ccc(Br)cc21)c1ccc(F)cc1 (stereo not given) | 55% (inactive)
CCCCC12CN3CC(C)(CN(C1)C3c1cc(Br)ccc1O)C2=O (stereo not given) | 72% (inactive)
CCCn1c(=O)c2sccc2n2c(CCCC(=O)NC3CCC(C)CC3)nnc12 (stereo not given) | 100% (inactive)
CCn1c2ccccc2c2cc(NC(=O)COc3cc(C)c(Cl)c(C)c3)ccc21 | 50% (active)
CCOc1ccc(C(=O)NCCc2sc(-c3ccc(F)cc3)nc2C)cc1 | 90% (inactive)
CCOC(=O)c1c(-c2ccc(OC)cc2)oc2ccc(OCc3ccc(C(=O)OC)cc3)cc12 | 48% (inactive)
Cc1ccc(NC(=O)CCS(=O)(=O)c2cccc3nonc23)c(C)c1 | 99% (inactive)
COc1ccc(CNC(=O)CCC2N=C3c4ccccc4N=C(SCc4cccc(F)c4)N3C2=O)cc1 (stereo not given) | 117% (inactive)
O=C(CCc1nc(-c2ccccc2F)no1)Nc1cccc(C(F)(F)F)c1 | 81% (inactive)
CCCNC(=O)CSc1c2c(nc3ccc(Cl)cc13)CCCC2 | 62% (inactive)
O=C1CC(c2nc(-c3cccc(Cl)c3)no2)CN1c1ccc2c(c1)OCCO2 (stereo not given) | 144% (inactive)
Cc1cc(O)c(-c2ccnc3cc(-c4ccccc4)nn23)cc1Cl | 114% (inactive)
COc1ccc(S(=O)(=O)N(CCc2ccccc2)CC(=O)Nc2cc(C)ccc2C)cc1 | 48% (inactive)
Cc1ccc(C(CC(=O)NCC2(c3ccccc3)CCCC2)c2ccccc2)c(O)c1 (stereo not given) | 101% (inactive)
O=C(c1cc2ccccc2oc1=O)N(Cc1ccc2c(c1)OCO2)CC1CCCO1 (stereo not given) | 42% (active)

SMILES | survival
Cc1cccc(NC(=O)c2ccccc2)n1 | 93% (inactive)
Cc1ccccc1NC(=O)c1nc(S(C)(=O)=O)ncc1N(Cc1ccco1)Cc1sccc1C | 43% (active)
Cc1ccc(-c2nc3ccccn3c2Nc2ccc3c(c2)OCCO3)o1 | 45% (inactive)
Cc1ccc(CN(C(=O)COc2ccccc2Cl)c2ccccn2)o1 | 59% (inactive)
Fc1ccc(Nc2nc3nonc3nc2Nc2cccc(C(F)(F)F)c2)cc1 | -2% (active)
Cc1ccc(S(=O)(=O)C(CNC(=O)C(=O)NCCc2ccccc2)c2cccs2)cc1 (stereo not given) | 107% (inactive)
Fc1ccc(N2CCN(c3ncnc4onc(-c5ccc(Cl)cc5)c34)CC2)cc1 | 65% (inactive)
COc1ccccc1NC(=O)C1=C(C)Nc2nc(SCc3ccccc3Cl)nn2C1c1ccccn1 (stereo not given) | 171% (inactive)
Cc1nc2c(C(=O)NCc3ccccc3Cl)cnn2c(C)c1Cc1ccccc1 | 79% (inactive)
COc1ccc(S(=O)(=O)N(CCc2ccccc2)CC(=O)NCc2ccccc2)cc1OC | 62% (inactive)
CCOC(=O)c1c(-c2ccccc2)oc2ccc(NS(=O)(=O)c3ccc(C)cc3C)cc12 | 47% (inactive)
CCc1cccc(NC(=O)Cn2c(=O)n(-c3ccccc3C)c(=O)c3c2c2cc(C)ccc2n3C)c1 | 85% (inactive)
COc1ccc(CCNC(=O)Cn2c(=O)n(-c3cc(OC)c(OC)c(OC)c3)c(=O)c3ccccc32)cc1OC | 81% (inactive)
COc1ccc(C)cc1NC(=O)CN1C(=O)CCc2cc(S(=O)(=O)N3CCOCC3)ccc21 | 94% (inactive)
CC1CCCN(CCCNC(=O)c2cc3c(Cl)nc4ccccc4c3s2)C1 (stereo not given) | 125% (inactive)
CC(=O)Nc1nonc1-c1nnc(SCc2ccccc2)n1C | 44% (inactive)
COc1ccc(C)cc1NC(=O)CSc1ncc2c(n1)-c1ccc(Cl)cc1N(Cc1ccccc1)S2(=O)=O | 78% (inactive)
O=C(CSc1nc(-c2ccccc2)cc(=O)[nH]1)Nc1ccccc1F | 89% (inactive)
CCCCSCc1ccc(C(=O)O)o1 | 77% (inactive)
Cc1nc2sccn2c(=O)c1S(=O)(=O)Nc1cc(C(F)(F)F)ccc1Cl | 69% (active)
COc1ccc(CNC2CCCC2)cc1 | 79% (inactive)
Cc1ccc(C(=O)Nc2cccc(C(=O)O)c2)cc1S(=O)(=O)N1CCCC1 | 81% (inactive)
O=C(CN1C(=O)c2ccccc2Sc2ccc(C(=O)N3CCOCC3)cc21)Nc1ccc(Cl)cc1F | 94% (inactive)
Cc1ccc(S(=O)(=O)N(CCO)Cc2ccccc2)cc1 | 87% (inactive)

SMILES | survival
CCCn1cc(S(=O)(=O)c2ccc(C)c(C)c2)c(=O)c2cc(F)c(N3CCC(C)CC3)cc21 | 67% (inactive)
CCc1ccc(CNC(=O)CCCN2C(=O)CCn3nc(-c4cccn4C)cc32)cc1 | 72% (inactive)
Cc1ccc(C(=O)c2oc3ccccc3c2NC(=O)c2cc(-c3ccc(Cl)cc3)on2)cc1 | 87% (inactive)
CCOC(=O)c1c(S(=O)(=O)NCC(=O)N2CCN(c3ccccc3OC)CC2)c(C)n(C)c1C | 77% (inactive)
Cc1nc2c(C(=O)NCCc3ccc(Cl)cc3)cnn2c(C)c1Cc1c(F)cccc1Cl | 75% (inactive)
CC(C)Nc1nc2c(-c3cccc(Br)c3)nnn2c2ccccc12 | 69% (inactive)
COc1ccc(S(=O)(=O)NCCc2sc(C)nc2C)cc1F | 88% (inactive)
Cc1cc(C)cc(OCC(=O)Nc2cccc3cccnc23)c1 | 73% (inactive)
Cc1[nH]c2ccccc2c1SCCNC(=O)c1ccc(F)cc1 | 59% (inactive)
Cc1ccc(CSc2nc3cc(C(=O)NC4CCCC4)ccc3c(=O)n2Cc2ccccc2)cc1 | 57% (inactive)
CCOC(=O)c1cnc2c(OC)cccc2c1Nc1cccc(O)c1 | 61% (inactive)
CC(=O)c1c(C)n(-c2cccc(C)c2)c2ccc(OC(=O)COc3ccccc3)cc12 | 70% (inactive)
CCOC(=O)c1ccccc1NC(=O)c1c2c(nc3ccccc13)C(=O)N(C1CCCCC1)C2 | 75% (inactive)
Cc1cc(C)c(C#N)c(S(C)(=O)=O)n1 | 106% (inactive)
COc1ccc(C(=O)n2cnnc2N)cc1 | 103% (inactive)
CCc1cccc(NC(=O)Cn2c(=O)n(CCCCCC(=O)NCc3ccc(F)cc3)c(=O)c3sccc32)c1 | 63% (inactive)
Cc1ccc(-n2c(=O)[nH]c3sc4c(c3c2=O)CCCC4)cc1 | 133% (inactive)
Cc1nn(C)c2c1c(C(F)(F)F)cc(=O)n2C(C)C(=O)N1CCN(c2ccccc2)CC1 (stereo not given) | 86% (inactive)
Cc1c(NC(=O)c2cccc3c(Cl)cccc23)cccc1-c1nc2ccccc2o1 | 63% (inactive)
Cc1cccc(C(=O)Nc2nnc(S(=O)(=O)N3c4ccccc4CC3C)s2)c1 (stereo not given) | 16% (active)
CCc1ccc(CN(Cc2ccco2)C(=O)COc2ccc(Cl)cc2C)cc1 | 55% (inactive)
COc1ccc(N2CCN(c3nc4ccc(C)cc4n4nnnc34)CC2)cc1 | -5% (active)
CCOc1ccc(-c2nn(-c3ccc(F)cc3)c3c2cnc2ccc(F)cc23)cc1 | 81% (inactive)
CC(=O)c1ccc(NC(=O)Cn2cc(S(=O)(=O)Cc3ccccc3Cl)c3ccccc32)cc1 | 74% (inactive)

SMILES | survival
O=S(=O)(NCc1csc(-c2ccccc2)n1)c1cccc(F)c1 | 79% (inactive)
COCCCNC(=O)c1ccc2c(c1)N(Cc1ccccc1F)C(=O)c1ccccc1S2=O (stereo not given) | 83% (inactive)
COc1ccc(C)cc1NCc1nnc2n1CCCCC2 | 20% (active)
Cc1ccccc1NC(=O)C(C)Sc1nnc(-c2ccccc2C)o1 (stereo not given) | 74% (inactive)
Cc1csc2nc(-c3cccc(NC(=O)c4ccccc4F)c3)cn12 | 126% (inactive)
Cc1ccc(-c2nc3ccccc3[nH]2)cc1NC(=O)C(C)C | 70% (inactive)
O=C(Nc1nnc(S(=O)(=O)N2CCc3ccccc32)s1)c1ccccc1Cl | 20% (active)
COc1ccc(NC(=O)CCn2nc(-c3ccc(Cl)cc3)c3ccccc3c2=O)cc1 | 76% (inactive)
O=C(COc1ccccc1F)Nc1nnc(S(=O)(=O)N2CCCCCC2)s1 | 51% (active)
COc1ccc(N(C(=O)COc2c(C)cccc2C)S(=O)(=O)c2ccc(Cl)cc2)cc1 | 73% (inactive)
O=C(Cn1c(=O)oc2cc(Cl)ccc21)Nc1cccc(C(F)(F)F)c1 | 89% (inactive)
CC1(C)CC(=O)C=C(NCC(O)c2ccccc2)C1 (stereo not given) | 102% (inactive)
Cc1cc(=O)n(Cc2c(F)cccc2Cl)c2c1c(C)nn2C | 81% (inactive)
Cc1cc(C)c2c(CC(=O)Nc3ccc(S(=O)(=O)Nc4ncccn4)cc3)coc2c1 | 83% (inactive)
COc1ccc(Cn2cc(C(=O)c3ccc(C)cc3)c(=O)c3cc(OC)c(OC)cc32)cc1 | 93% (inactive)
CCOc1ccc(Nc2nc3ccccc3n3c(CC)nnc23)cc1 | 36% (active)
CCOC(=O)N1CCC(NC(=O)c2ccc3c(c2)N(Cc2ccccc2)C(=O)c2ccccc2S3=O)CC1 (stereo not given) | 57% (inactive)
CCN(c1ccc(Cl)cc1)S(=O)(=O)c1nnc(NC(=O)c2ccco2)s1 | 67% (inactive)
CC1Oc2ccccc2N(CC(=O)NCC2CCCO2)C1=O (stereo not given) | 83% (inactive)
Cc1cn(C(=O)c2ccccc2)c(=O)[nH]c1=O | 57% (active)
Cc1ccc(Nc2c(-c3ccc(C)cc3)nc3ccc(C)cn23)cc1 | 117% (inactive)
COc1cc(NC(=O)c2cc3nc(-c4ccc(C)cc4)cc(C(F)(F)F)n3n2)cc(OC)c1OC | 41% (active)
COCCN(CCOC)c1ncnc2c1c(-c1ccccc1)cn2-c1ccc(C)c(Cl)c1 | 67% (inactive)
